Marburg entry inh: blocks Marburg virus binding to or entry into cells; 1.8% of 300,000 active; Potency, µM (series often up to 37.8 µM), without a hit: top-dose activity change, negative = inhibition, usual class: inhibitors; Marburg virus pseudotyped entry inhibition, cell reporter; AID 540276; calls by dose curve; tested in HEK293 cells; note: potency is the fitted concentration of half-maximal effect
Lassa entry inh: blocks Lassa virus binding to or entry into cells | Lassa virus pseudotype entry inhibition, cell reporter | Potency, µM (doses to about 37.9 µM), inactives show at the highest dose activity change, negative = inhibition, hits mostly inhibitors | 1.2% of 300,000 active; calls by dose curve; tested in HEK293 cells; note: potency is the fitted concentration of half-maximal effect; nearly all actives have a fitted effect of over 50% in size
HCV inh: HCV inhibition; Potency, µM (doses to about 41.8 µM), for inactives: at the top dose activity change, negative = inhibition, actives largely listed as inhibitors; 3.4% of 340,000 active; Huh7.5.1 HCVcc-Cre infection, luciferase reporter, 44 h; note: potency is the fitted concentration of half-maximal effect
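Luciferase read-out (15 sec integration) after a 15 min room-temperature substrate step quantifies HCVcc-Cre infection. Cells, 1,000 per well, had compound added 4 h post-plating, then virus at ~0.5 moi, and were cultured 44 h.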
Pf growth 48h: inhibits P. falciparum growth in the first generation, 48 h; P. falciparum luciferase growth in erythrocytes, 48 h; Potency, µM (titrated, usually from 28.7 µM), for the others: top-dose activity change, negative = inhibition, usual class: inhibitors; 5.9% of 310,000 active; AID 504832; note: potency is the fitted concentration of half-maximal effect
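Luciferase-expressing P. falciparum in infected erythrocytes (2% hematocrit, 0.1% parasitemia final) in RPMI 1640/0.5% Albumax were exposed to compound for 48 hours at 37 C, 5% CO2; growth read as luminescence.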
Pf growth 96h: inhibits malaria parasite growth, 96 h; P. falciparum luciferase reporter growth, 96 h; Potency, µM (titrated, usually from 28.7 µM), for inactives: at the top dose activity change, negative = inhibition, hits mostly inhibitors; 6.9% of 320,000 active; AID 504834; note: potency is the fitted concentration of half-maximal effect
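Parasite growth measured via integrated firefly luciferase reporter in P. falciparum. Infected erythrocytes at 2% hematocrit, 0.05% parasitemia final were treated 96 hours at 37 C under 5% CO2, and luminescence was read.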
HCMV inh: human cytomegalovirus inhibition; activity change, negative = inhibition, % at 57.5 µM; HFF cells, HCMV-luciferase reporter, 72 h; hits give low values; 4.5% of 410,000 active; in the data active = activity change below about -60%; inconclusive = no clear call, values can overlap the other calls; inactive = above about -39%
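Two compound doses tested in HFFs infected with HCMV-luciferase, MOI 1 PFU/cell, 72 h at 37C. Lysate luminescence read with OneGlo; data normalized against buffer-only and 10uM Salinomycin inhibitor controls.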
An asterisk follows results filed as active; [ ] = another dose, or the depositor's remark. An excerpt weighted towards active compounds, which were near 14% of everything screened. Unless noted, calls come from the whole dose curve; as a rule, active = well fitted inhibition curve with a large enough effect; inconclusive = small, poorly fitted or top-dose-only effect, or another doubt; inactive = no such curve, though single readings can be large or run the other way. % is set by controls: 0 for no effect and ±100 for the full control effect.

For CC1CCCN(CCCNC(=O)c2cc(Sc3ccc(F)cc3)nc3ccccc23)C1 (stereo not drawn) the results were Lassa entry inh -17.4%[46.1 µM] and HCMV inh -71.3*.
`CCc1nn(CC(=O)NCCCN2CCOCC2)c(=O)c2cc3cc(F)ccc3n12` gave Marburg entry inh 6.5%[46.1 µM], Lassa entry inh 15.7%[46.1 µM], HCV inh -32.4%, Pf growth 48h -2.6%, Pf growth 96h inconclusive and HCMV inh active.
Screening c1ccc(C2[C@H]3CN(CC4CCCCC4)[C@H](c4ccccc4)C34CC2(c2ccccc2)C4)cc1 (stereo partly drawn) returned HCV inh -2.8%, Pf growth 48h inconclusive, Pf growth 96h inconclusive and HCMV inh -9.6.
For CC(=O)c1ccc(NS(=O)(=O)c2ccc(-n3cccn3)cc2)cc1 the results were Lassa entry inh -7.8%[46.1 µM] and HCMV inh 3.0.
Cc1cccn2c(=O)c(/C=C(\C#N)S(=O)(=O)c3ccccc3)c(N3CCCCC3)nc12 was read as HCV inh inconclusive, Pf growth 48h inconclusive, Pf growth 96h inconclusive and HCMV inh -35.0.
Screening COc1ccc(/C=C/c2ccc(=O)n(Cc3ccccc3)n2)cc1 returned Marburg entry inh -28.6%[46.1 µM], Lassa entry inh 5.01µM*, HCV inh inconclusive, Pf growth 48h inconclusive, Pf growth 96h inconclusive and HCMV inh -8.3.
For CCOc1ccc(OCc2cccc(C(=O)N/N=C/c3cccnc3)c2)cc1 the results were Marburg entry inh 0.316µM*, Lassa entry inh 1.58µM*, HCV inh 2.4%, Pf growth 48h 254.4%, Pf growth 96h 234.0% and HCMV inh 82.7.
Screening O=C(c1ccco1)N1N=C2CCCCCC2C1(O)C(F)(F)F (stereo not drawn) returned Marburg entry inh -14.3%[46.1 µM], Lassa entry inh 8.4%[46.1 µM], HCV inh 23.9%, Pf growth 48h 35.3%, Pf growth 96h 7.7% and HCMV inh -65.8*.
`Cc1c(C(=O)OCCOc2ccccc2)[nH]c2c1C(=O)CC(c1ccccc1)C2` (stereo not drawn) gave Marburg entry inh inconclusive, Lassa entry inh -23.3%[46.1 µM] and HCMV inh -36.7.
`Cc1cccc(-c2nc3c(NCc4cccc(N(C)C)c4)nccc3[nH]2)c1` gave HCMV inh 13.5.
Screening CCN(CC)S(=O)(=O)c1cccc(NC(=O)c2cc3ccccc3o2)c1 returned Marburg entry inh 8.8%, Lassa entry inh inconclusive, HCV inh 10µM*, Pf growth 48h inconclusive, Pf growth 96h inconclusive and HCMV inh 13.0.
For Cc1c(NC(=O)c2c(F)c(F)c(F)c(F)c2F)c(=O)n(-c2ccccc2)n1C the results were Marburg entry inh 18.5%[46.1 µM], Lassa entry inh 17.9%, HCV inh 11.3%, Pf growth 48h -12.3%, Pf growth 96h -1.7% and HCMV inh 11.0.
Screening CC(C)OC(=O)c1c(NC(=O)c2cc3nc(-c4ccccc4)cc(C(F)(F)F)n3n2)sc2c1CCCC2 returned Lassa entry inh 5.8%[46.1 µM] and HCMV inh -2.9.
`COc1cc(/C=N/OCC(=O)NC23CC4CC(CC(C4)C2)C3)ccc1OCc1ccccc1` gave Marburg entry inh -28.7%, Lassa entry inh inconclusive, HCV inh inconclusive, Pf growth 48h inconclusive, Pf growth 96h 9.28µM* and HCMV inh 0.1.
For c1ccc(CCc2nc3ccccc3[nH]2)cc1 the results were HCV inh 3.8%, Pf growth 48h 83.3%, Pf growth 96h 5.86µM* and HCMV inh -20.3.
`COc1ccccc1-c1csc(C(NC(C)=O)c2ccccc2)n1` (stereo not drawn) gave HCMV inh -78.9*.
Screening CC(C)N(Cc1ccccc1)C(=O)c1nc(-c2ccc(Cl)cc2)n2c1CCCCC2 returned Lassa entry inh inconclusive and HCMV inh 16.5.
Screening Cc1csc2nc(O)c(C(=O)NC3CCCCC3C)c(=O)n12 (stereo not drawn) returned Marburg entry inh 14.2%[46.1 µM], Lassa entry inh inconclusive, HCV inh inconclusive, Pf growth 48h 7.38µM*, Pf growth 96h inconclusive and HCMV inh -29.0.
Screening Cc1c(NC(=O)c2ccc(S(=O)(=O)N3CCOCC3)cc2)c(=O)n(-c2ccccc2)n1C returned Marburg entry inh 3.5%[46.1 µM], Lassa entry inh 7.4%, HCV inh -8.0%, Pf growth 48h -3.2%, Pf growth 96h -12.1% and HCMV inh -27.2.
For O=C(CN1CCC(C(=O)c2ccc(F)cc2)CC1)Nc1ccc(F)cc1 the results were Marburg entry inh inconclusive, Lassa entry inh inconclusive, HCV inh 10µM*, Pf growth 48h inconclusive, Pf growth 96h inconclusive and HCMV inh -22.6.
`COc1ccc(C(C(=O)NCc2ccccc2)N(C(=O)Cn2nnc3ccccc32)c2ccc(OC)cc2)cc1` (stereo not drawn) gave Marburg entry inh 11.7%[46.1 µM], Lassa entry inh 5.7%[46.1 µM] and HCMV inh -12.0.
O=C(Nc1cccnc1)c1ccc(CN2CCc3ccccc3C2)cc1 was read as Marburg entry inh -5.7%, Lassa entry inh -29.6%, HCV inh 4.47µM*, Pf growth 48h -14.1% and HCMV inh -35.3.
CCCn1c(SCC(=O)Nc2cc(Cl)ccc2OC)n[nH]c1=O was read as Marburg entry inh -6.0%, Lassa entry inh -3.7%, HCV inh 10µM*, Pf growth 96h inconclusive and HCMV inh 39.2.
Screening CC(=O)c1sc(Nc2ccc(Oc3ccccc3)cc2)nc1C returned HCMV inh -20.4.
`CCN(CC)c1ncnc2c1ncn2[C@H]1CN(Cc2cccnc2)C[C@@H](CO)O1` gave HCMV inh -15.7.
For Fc1ccccc1N1CCN(c2nnc(C(F)(F)F)c3nnn(Cc4ccccc4)c23)CC1 the results were Marburg entry inh 3.2%[46.1 µM], Lassa entry inh 0.0%[46.1 µM] and HCMV inh -33.3.
Screening Cc1ccc(Nc2c([N+](=O)[O-])ccc3nonc23)c(C)c1 returned Marburg entry inh 4.2%[46.1 µM], Lassa entry inh 4.9%[46.1 µM], HCV inh 19.1%, Pf growth 48h 2.2%[0.00184 µM], Pf growth 96h inconclusive and HCMV inh inconclusive.
Screening COCCn1ccc2c(OCC(=O)Nc3cc(OC)ccc3OC)cccc2c1=O returned Marburg entry inh inconclusive, Lassa entry inh inconclusive, HCV inh inconclusive, Pf growth 48h 11.7µM*, Pf growth 96h inconclusive and HCMV inh -6.7.
`Cc1ccc(C)c(Cn2c(-c3cccs3)nc3ccccc32)c1` gave Marburg entry inh -2.9%[46.1 µM], Lassa entry inh -12.1%[46.1 µM] and HCMV inh -16.6.

Screening data as filed in PubChem.
